# High-throughput results (PubChem BioAssay)
# A selection: hits, their analogues and other compounds. The true share with any hit is near 12%.
# HP1b binding inh – HP1-beta chromodomain-methylated histone interaction inhibition | P83916 | AlphaScreen HP1-beta / biotin-H3K9me3 peptide binding | Potency, µM (doses to about 114 µM), without a hit: top-dose activity change, negative = inhibition, usual class: inhibitors | 0.56% of 390,000 active; also: potency is read from the fitted curve at half-maximal effect; nearly all actives have a fitted effect of over 70% in size
# Target sequence (P83916 whole entry, looked up): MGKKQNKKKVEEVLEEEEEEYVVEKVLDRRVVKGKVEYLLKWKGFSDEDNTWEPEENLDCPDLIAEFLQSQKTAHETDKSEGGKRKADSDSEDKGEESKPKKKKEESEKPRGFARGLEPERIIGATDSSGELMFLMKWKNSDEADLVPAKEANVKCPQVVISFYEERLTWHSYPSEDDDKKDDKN
#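 AlphaScreen: HP1-beta (50 nM) preformed 30 min with biotin-H3(1-18)K9me3 peptide (50 nM) in PBS pH 7.4, 0.01% Tween-20. Compound added for 30 min at RT, then streptavidin donor/nickel chelate acceptor beads (10 ug/mL) for 30 min.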
# PLK1 PBD block – inhibitors of human PLK1 polo-box domain binding; Potency, µM, inactives show max response, negative = inhibition, hits mostly inhibitors; 2.8% of 360,000 active; Plk1 PBD binding of FITC phosphopeptide, fluorescence polarization; also: potency is read from the fitted curve at half-maximal effect; series mostly up to about 57 µM; % is scaled to controls: 0 for no effect and ±100 for the full control effect; nearly all actives have a fitted effect of over 65% in size
# PI5P4Ka inh – blocks human PI5P4K alpha kinase activity | P48426 | PI5P4Kalpha enzyme, ADP-Glo luminescence, 60 min; stronger effect = lower value | max response, % | 1.2% of 330,000 active | AID 652105; active = max response of -50% or lower; inconclusive = between -30% and -50%; inactive = -30% or higher; also: value at the top dose of about 77 µM; % is scaled to controls: 0 for no effect and ±100 for the full control effect
#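 Compounds were pin-transferred onto PI5P4Kalpha and substrate in HEPES pH 7.4 buffer with EGTA, CHAPS and 5% DMSO. ATP (5 microM final) started the reaction, which ran 60 minutes at room temperature before ADP-Glo detection.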
# BAZ2B block – inhibitors of human BAZ2B bromodomain; Potency, µM (titrated, usually from 114 µM), inactives show at the highest dose activity change, negative = inhibition, actives largely listed as inhibitors; AlphaScreen BAZ2B-H3K14Ac peptide displacement; AID 504333; 4.4% of 360,000 active; Q9UIF8; also: potency is read from the fitted curve at half-maximal effect; % is scaled to controls: 0 for no effect and ±100 for the full control effect; nearly all actives have a fitted effect of over 60% in size
#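 Protein-peptide AlphaScreen: BAZ2B 50 nM, b-H3K14Ac 50 nM, 1x PBS pH 7.4 + 0.01% Tween-20. Preincubation 30 min RT; cpd 30 min RT (top 110 uM); beads 20 min RT, light-protected.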
# G9a block – G9a (human) methyltransferase inhibition; Q96KQ7; G9a H3K9 monomethylation, AlphaScreen, 2 h; Potency, µM (doses to about 102 µM), for inactives: top-dose activity, negative = inhibition, most hits filed as inhibitors; 8.8% of 350,000 active; also: potency is read from the fitted curve at half-maximal effect; % is scaled to controls: 0 for no effect and ±100 for the full control effect; nearly all actives have a fitted effect of over 75% in size
# Target sequence (Q96KQ7 913-1193 limits assumed): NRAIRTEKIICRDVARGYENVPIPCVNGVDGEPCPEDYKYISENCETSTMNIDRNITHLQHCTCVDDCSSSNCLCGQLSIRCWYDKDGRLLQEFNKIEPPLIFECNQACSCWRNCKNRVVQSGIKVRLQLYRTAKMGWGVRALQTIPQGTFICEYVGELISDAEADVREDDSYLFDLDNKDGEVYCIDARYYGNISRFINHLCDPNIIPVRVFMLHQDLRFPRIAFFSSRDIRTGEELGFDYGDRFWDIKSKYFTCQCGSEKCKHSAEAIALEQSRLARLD
#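 Readings reflect AlphaScreen signal from monomethyl-H3K9 antibody detection. HMT at 20 nM; substrate b-H3K9 500 nM; cofactor SAM 20 uM; 2 h RT reaction; compounds tested as titrations in qHTS with 15 min preincubation.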
# JMJD2A Tudor inh – inhibitors of human JMJD2A Tudor domain. Potency, µM (top dose mostly 114 µM), for the others: at the top dose activity change, negative = inhibition, hits mostly inhibitors. O75164. 4.4% of 390,000 active. AlphaScreen JMJD2A-Tudor / H3K4me3 peptide binding; also: potency is read from the fitted curve at half-maximal effect; % is scaled to controls: 0 for no effect and ±100 for the full control effect; nearly all actives have a fitted effect of over 50% in size
# * hit, by the source's call; u = inconclusive; x = no result given; ! = a repeat was not active; [ ] = remark or other dose. Unless noted, calls follow the shape of the dose curve; as a rule, active = well fitted curve in the direction sought with a large enough effect; inconclusive = small, poorly fitted or top-dose-only effect, or another doubt; inactive = no such curve, though single readings can be large; an effect the other way counts as inactive or inconclusive.
SMILES,HP1b binding inh,PLK1 PBD block,PI5P4Ka inh,BAZ2B block,G9a block,JMJD2A Tudor inh
CCOC(=O)C1=C(C)OC(N)=C(C#N)C1c1ccc(OC)c(CSc2ccccn2)c1 (stereo not drawn),20%,-5%,3,u,22µM*,u
O=C(COC(=O)C(Cc1ccccc1)NC(=O)c1ccccc1)c1ccccc1 (stereo not drawn),27%,-20%,-5,11%,-7%[59 µM],-4%
Cc1ccn2c(NCc3ccco3)c(-c3ccccc3)nc2c1,22%,x,x,x,x,u
CC(=O)Nc1ccc(NC(=O)CSc2ccc(-c3sc(C)nc3C)nn2)cc1,28%,-4%,-8,-11%,12%,5%
O=C(CN1C(=O)/C(=C2\SC(=S)N(C3CCS(=O)(=O)C3)C2=O)c2ccccc21)Nc1ccc(F)cc1 (stereo not drawn),-24%,-10%,-10,-20%,20µM*,-17%
CC(C)c1ccc(NC2CCCN(C(=O)c3cccc(N4CCNC4=O)c3)C2)cc1 (stereo not drawn),-1%,-14%,4,u,x,-22%
COc1ccc(/C(O)=C2\C(=O)C(=O)N(Cc3ccco3)C2c2cc(OC)ccc2OC)cc1 (stereo not drawn),3%,0%,x,u,-81%[59 µM],89µM*
COc1cccc(Cn2c(=O)c(CCc3ccccc3)nc3cncnc32)c1,x,x,x,x,-3%[0.501 µM],x
O=C(O)c1ccc(N=NNc2cccc([N+](=O)[O-])c2)cc1,-4%,-8%,-53*,-30%,45µM*,-16%
O=C(Nc1ccc(N2CCCC2)c(Cl)c1)c1ccc(Br)o1,3%,-12%,x,u,14µM*,u
Cc1ccc(CN(Cc2ccco2)C(=S)NCC(=O)NC2CC2)cc1,5%,-12%,-10,-34%,18µM*,-21%
O=C(CCc1ccc(Oc2cc([N+](=O)[O-])cc([N+](=O)[O-])c2)cc1)Nc1cccc(Cl)c1,u,-12%,9,u,8.9µM*,-29%
Nc1ccc(S(=O)(=O)Nc2nccs2)cc1N=Nc1ccccc1[N+](=O)[O-],40µM*,30µM*,-103*,x,x,40µM*
COc1ccc(N2CCN(CC(O)COCc3ccccc3)CC2)cc1 (stereo not drawn),1%,-3%,11,56µM*,40µM*,u
Cc1ccc(/C=c2/sc3nnc(-c4ccccc4Cl)n3c2=O)o1,-35%,-22%,-25,40µM*,11µM*,22µM*
Cc1ccn2c(=O)nc(SCC(=O)N3CCC(Cc4ccccc4)CC3)nc2c1,23%,3%,u,-26%,1%[0.501 µM],-13%
O=C(CN(CCc1ccccc1)S(=O)(=O)c1ccccc1)NCc1ccc(Cl)cc1,59%,x,x,5%,5%[59 µM],-9%
CC(C)CCN(C(=O)Nc1ccc(Cl)c(Cl)c1)C1CCN(C(C)C)CC1,24%,x,x,1%,-2%[59 µM],-8%
Cc1noc(NS(=O)(=O)c2ccc(NC(=O)c3ccc(N4C(=O)c5ccccc5C4=O)cc3)cc2)c1C,-5%,-26%,-2,50µM*,2%,-35%
O=C1C2CC=CCC2C(=O)N1c1ccc(N2CCN(c3ccccn3)CC2)c([N+](=O)[O-])c1 (stereo not drawn),2%,-2%,2,8.9µM*,u,u
COc1ccc(/C=C2/Sc3ccc(C(=O)NCCCN4CCOCC4)cc3NC2=O)cc1OC,-3%[57 µM],-26%,-10,u,u,u
N=C1C2=C3Sc4ccccc4N3CCCC2=NN1c1cccc(S(=O)(=O)O)c1,23%,u,-53*,u,u,-19%
Fc1ccc(SCCc2ccncc2)cc1,29%,24µM*,1,22µM*!,50µM*!,-6%
Cc1cc(N2CCOCC2)ccc1/C=C1\NC(=O)N(Cc2ccccc2F)C1=O,5%,-1%,0,-12%,14%[59 µM],-28%
COCCOC(=O)C1=C(C)NC(=O)NC1c1ccc(-c2ccc(F)cc2)o1 (stereo not drawn),-11%,2%,-29,-32%,50µM*,-35%
Cc1cccc(C)c1NC(=S)NCCc1ccc(O)c(O)c1,-7%,4%,6,-25%,25µM*,-22%
CCOc1ccc2nc(SCC(=O)Nc3ccc4[nH]c(=O)[nH]c4c3)[nH]c2c1,7%,-24%,u,u,40µM*,-26%
Cc1nc(N2CCCC2)c2c(C(=O)Nc3ccc(Br)cc3F)c(C)oc2n1,12%,x,x,-6%[57.1 µM],-33%[59 µM],-18%
